In PubChem BioAssay (NCI) one finds growth data, which are given here for 9 molecules.

Test systems include HT29 colon; SNB-75 CNS; SNB-19 CNS; U251 CNS; PC-3 prostate; SK-MEL-5 melanoma; UACC-62 melanoma; LOX IMVI melanoma; SK-MEL-2 melanoma; EKVX NSCLC; SN12C renal; UO-31 renal; TK-10 renal; ACHN renal; CAKI-1 renal; CCRF-CEM leukemia; MOLT-4 leukemia; HCT-15 colon; A498 renal; SK-MEL-28 melanoma.
Experiment in all cases: NCI-60 one-dose screen, 48 h (100 = growth as untreated, 0 = no growth, -100 = all killed)
Common to all, as to details: 10 µM unless noted

About 83,000 compounds went through this panel and 20% of them were active in at least one assay; those are over-represented in the sample as a whole.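 Negative percent growth values reflect cell death: -40 means 40% of the cells present at the start died, and -100 means all died.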 A number with no mark means an inactive call. Active and inactive are the calls of the source. Rule for the calls: active = growth percent below 10; inactive = the rest.

With `N#CC1c2ccccc2C=CN1C(=O)N(c1ccccc1)c1ccccc1` (stereo not drawn), the growth in the test on HT29 colon is 57.2%; in the test with SNB-75 CNS it was 68.6%; in the test on SNB-19 CNS, 98.5%; in the test on U251 CNS it was 57.4%; in the test on PC-3 prostate, 60%; in the test on SK-MEL-5 melanoma it was 65.4%. For the same molecule, the growth in the test with UACC-62 melanoma was 61.2%; in the test on LOX IMVI melanoma, 35.6%; in the test with SK-MEL-2 melanoma, 88.2%; in the test on EKVX NSCLC it was 102%; in the test with SN12C renal it was 76.1%; in the test with UO-31 renal, 36.5%. Besides, the growth in the test with TK-10 renal was 32.1%; in the test on ACHN renal it was 12.3%; in the test on CAKI-1 renal, 2.37% (active); in the test on CCRF-CEM leukemia, 3.82% (active); with MOLT-4 leukemia it was 3.19% (active).
As for `C/C=C(/C(=C/C)c1ccc(O)cc1)c1ccc(O)cc1`, the growth in the test with HCT-15 colon was 31.7%; with SNB-75 CNS it was 9.32% (active); in the test with SNB-19 CNS, 34.6%; in the test with U251 CNS it was 32.8%; in the test with PC-3 prostate, 46.2%; in the test on SK-MEL-5 melanoma, 5.64% (active). For the same molecule, the growth in the test with UACC-62 melanoma was 31.2%; in the test with LOX IMVI melanoma it was 39.1%; with SK-MEL-2 melanoma, 44.9%; in the test with SN12C renal, 42.8%; in the test with UO-31 renal, 38.1%; in the test with ACHN renal, 38.4%. The growth with CAKI-1 renal is 42.1%; in the test on A498 renal it was 31.4%; with CCRF-CEM leukemia, 17.1%; with MOLT-4 leukemia, 34%.
For `Cc1nn(-c2ccccc2)c2nc(N)c(C3=NCCO3)nc12`, the growth with HCT-15 colon is 98%; with SNB-75 CNS it was 73.1%; with SNB-19 CNS, 100%; in the test on PC-3 prostate, 81.4%; in the test on SK-MEL-5 melanoma, 97.4%; in the test with UACC-62 melanoma it was 96.5%. Also, the growth with LOX IMVI melanoma was 94.7%; in the test with SK-MEL-28 melanoma, 103%; in the test on SK-MEL-2 melanoma it was 111%; in the test with SN12C renal it was 96.8%; in the test with UO-31 renal, 73.5%; in the test on ACHN renal, 83%. Also, the growth was 78.4% with CAKI-1 renal, 92.1% in the test with A498 renal and 101% in the test with MOLT-4 leukemia.
On to `Nc1nc2c(c(=O)[nH]1)C1(C(=O)Nc3ccccc31)c1c(nc(N)[nH]c1=O)N2`, for which the growth in the test with HCT-15 colon was 105%; with SNB-75 CNS, 91.5%; in the test with SNB-19 CNS it was 104%; in the test with U251 CNS it was 107%; in the test with PC-3 prostate, 103%; in the test with UACC-62 melanoma, 103%. Besides, the growth with LOX IMVI melanoma was 98.2%; in the test on SK-MEL-28 melanoma, 112%; in the test with SN12C renal, 103%; in the test with UO-31 renal, 86.7%; in the test on ACHN renal it was 105%; with CAKI-1 renal, 102%. Besides, the results for the growth with A498 renal, in the test on CCRF-CEM leukemia and with MOLT-4 leukemia were 108%, 105% and 90%, respectively.
Consider `COc1ccc(-c2cnc(SCC(=O)Nc3ccc(-c4nc5ccccc5s4)cc3)n2-c2ccc(OC)cc2)cc1`, for which the growth with HT29 colon was 92.7%; with SNB-75 CNS, 93.5%; in the test with SNB-19 CNS it was 98.8%; with U251 CNS it was 109%; in the test with PC-3 prostate, 97%; in the test with SK-MEL-5 melanoma it was 99.4%. The growth in the test with UACC-62 melanoma is 93.2%; in the test with LOX IMVI melanoma, 95.2%; with SK-MEL-28 melanoma it was 120%; in the test on SK-MEL-2 melanoma, 102%; in the test with SN12C renal it was 104%; with UO-31 renal, 91.7%. For the same molecule, the growth is 111% with ACHN renal; 103% in the test with CAKI-1 renal; 108% in the test on A498 renal; 94.2% in the test on CCRF-CEM leukemia; 105% in the test on MOLT-4 leukemia.
Regarding `COc1ccccc1NC(=O)c1sc2nc3c(cc2c1N)C(=O)CCC3`, the growth was 47.3% in the test with HCT-15 colon; 56.6% in the test with SNB-75 CNS; 64.6% with SNB-19 CNS; 65.1% with U251 CNS; 65.9% with PC-3 prostate; 38.9% with SK-MEL-5 melanoma. Also, the growth in the test with UACC-62 melanoma is 44.4%; with LOX IMVI melanoma, 79.4%; in the test on SK-MEL-28 melanoma, 59.1%; in the test on SN12C renal, 70.2%; in the test with UO-31 renal, 70.5%; in the test with ACHN renal, 70.4%. Also, the growth in the test with CAKI-1 renal is 52.7%; in the test on A498 renal it was -5.03% (active); in the test on CCRF-CEM leukemia, 67.7%; with MOLT-4 leukemia, 89.6%.
`O=[N+]([O-])c1cc([N+](=O)[O-])c(N2CCCC2)cc1NN=C(c1ccc(O)cc1)c1ccc(O)cc1`: the growth in the test with HCT-15 colon is 46.9%; with SNB-75 CNS it was 71.8%; in the test on SNB-19 CNS, 37.3%; in the test with U251 CNS, 68.5%; with SK-MEL-5 melanoma it was 18.8%; in the test on UACC-62 melanoma, 63.1%. Also, the growth in the test with LOX IMVI melanoma was 41.6%; in the test on SK-MEL-28 melanoma, 97.1%; with SK-MEL-2 melanoma it was -47.6% (active); with EKVX NSCLC it was 90.5%; with SN12C renal, 128%; in the test on UO-31 renal, -78.1% (active). Besides, the growth is 131% with TK-10 renal; 46.9% in the test with ACHN renal; 91.9% with CAKI-1 renal; 122% in the test with A498 renal; 55.3% in the test on CCRF-CEM leukemia; 57.3% in the test on MOLT-4 leukemia.
Take `COc1cc(NC(C)CCCN)c2nc(C)ccc2c1Oc1ccc(F)cc1` (stereo not drawn): the growth in the test with HCT-15 colon is 71.2%; with SNB-75 CNS, 64.6%; with SNB-19 CNS, 78.8%; with U251 CNS, 73.2%; in the test with PC-3 prostate, 63.9%; in the test on SK-MEL-5 melanoma, 86.2%. For the same molecule, the growth in the test on LOX IMVI melanoma is 51%; in the test with SK-MEL-28 melanoma, 97.8%; in the test with EKVX NSCLC, 75.1%; in the test on SN12C renal, 69.9%; in the test with UO-31 renal it was 45.4%; in the test on ACHN renal, 84.6%. For the same molecule, the growth in the test with CAKI-1 renal is 75.9%; in the test with A498 renal, 60.4%; in the test with CCRF-CEM leukemia it was 78.2%; in the test with MOLT-4 leukemia, 63.1%.
As to `COc1cc(/C=N/NC(=O)c2ccc(C(F)(F)F)nc2Nc2ccc(Cl)cc2C)ccc1O`, the growth in the test with HCT-15 colon is 27.9%; with SNB-75 CNS it was 19.7%; with SNB-19 CNS, 54.4%; with U251 CNS, 33.8%; in the test on PC-3 prostate, 24.8%; in the test with UACC-62 melanoma, 44.5%. The growth in the test with LOX IMVI melanoma is 33.7%; in the test on SK-MEL-28 melanoma, 42.5%; in the test on SK-MEL-2 melanoma, 18.8%; with EKVX NSCLC, 38.4%; in the test with SN12C renal, 68.6%; in the test with UO-31 renal, 0.291% (active). In addition, the growth in the test on TK-10 renal is 49.7%; in the test on ACHN renal, 33.4%; in the test with CAKI-1 renal it was 39.6%; in the test with A498 renal it was -37.9% (active); in the test with CCRF-CEM leukemia it was 12.6%; in the test with MOLT-4 leukemia, -23.6% (active).
